Measured values from the supplement of paper PMC10849652.
Targets with a hit are over-represented here; the source holds about 8,800 in all. About 0.5% of all pairs of compound and target were hits.

Key:
Assay in all cases: log2 fold change, soluble protein after heating vs DMSO (PISA); higher = thermal stabilisation; K562 lysate, 10 uM; active = over 0.2 and 3.5 SD of the protein, either way, in both replicates (recomputed)
[1] = compound: CS(=O)(=O)CCNCc1ccc(-c2ccc3ncnc(Nc4ccc(OCc5cccc(F)c5)c(Cl)c4)c3c2)o1 [lapatinib]
Summary of the method: (§1)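 Dounce homogenisation of K562 pellets in PBS pH 7.4 with 1 mM MgCl2 produced a crude extract, used at 1 mg/mL protein. Exposure to 10 μM compound lasted 30 min, and aliquots were then heated for 3 min across 48°C-58°C, pooled and brought to 0.5% NP-40 at 4°C. The supernatant after 21,000xg for 90 min was quantified by TMTpro 16plex LC-MS/MS with channel sums equalised. Duplicate values are given as log-two fold change in thermal stability relative to solvent controls.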

[2] = compound: CS(=O)(=O)N1CCN(Cc2cc3nc(-c4cccc5[nH]ncc45)nc(N4CCOCC4)c3s2)CC1 [pictilisib]
Summary of the method: as §1

[3] = compound: C[C@@H](Oc1cc(-c2cnn(C3CCNCC3)c2)cnc1N)c1c(Cl)ccc(F)c1Cl [crizotinib]
Summary of the method: as §1

[4] = compound: C[C@H](C1=CC=C(C=C1)C(=O)NC2=C3C=CNC3=NC=C2)N
Summary of the method: as §1

[5] = compound: C[C@H](Nc1ncnc2nc[nH]c12)c1cc2cccc(Cl)c2c(=O)n1-c1ccccc1 [duvelisib]
Summary of the method: as §1

[6] = compound: Cc1cc(Nc2cc(CN3CCOCC3)c3nc(C)c(Cc4ccc(Cl)cc4F)n3n2)n[nH]1 [gandotinib]
Summary of the method: as §1

[7] = compound: Cc1cc(Nc2cc(N3CCN(C)CC3)nc(Sc3ccc(NC(=O)C4CC4)cc3)n2)n[nH]1 [tozasertib]
Summary of the method: as §1

[8] = compound: Cc1ccc(-n2nc(C(C)(C)C)cc2NC(=O)Nc2ccc(OCCN3CCOCC3)c3ccccc23)cc1 [doramapimod]
Summary of the method: as §1

[9] = compound: Cc1ccc(NC(=O)c2ccc(CN3CC[C@H](N(C)C)C3)c(C(F)(F)F)c2)cc1Nc1nccc(-c2cncnc2)n1 [bafetinib]
Summary of the method: as §1

[10] = compound: Cc1cccc(CC(=O)N2CCc3c2ccc(-c2cn(C)c4ncnc(N)c24)c3F)n1
Summary of the method: as §1

Sequence of UniProt P80303 (P80303 whole entry, looked up): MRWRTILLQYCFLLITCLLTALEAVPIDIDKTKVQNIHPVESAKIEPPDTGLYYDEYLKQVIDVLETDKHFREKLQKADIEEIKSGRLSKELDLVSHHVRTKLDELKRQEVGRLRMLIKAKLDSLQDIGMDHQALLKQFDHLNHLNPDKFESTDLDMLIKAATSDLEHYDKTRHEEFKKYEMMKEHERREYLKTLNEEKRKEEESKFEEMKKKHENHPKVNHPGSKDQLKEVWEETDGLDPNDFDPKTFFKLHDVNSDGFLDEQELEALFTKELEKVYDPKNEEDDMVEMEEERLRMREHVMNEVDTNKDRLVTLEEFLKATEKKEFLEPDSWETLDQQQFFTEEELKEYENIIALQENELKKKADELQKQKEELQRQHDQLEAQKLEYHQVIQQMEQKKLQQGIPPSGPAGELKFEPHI
Sequence of UniProt O00483 (O00483 whole entry, looked up): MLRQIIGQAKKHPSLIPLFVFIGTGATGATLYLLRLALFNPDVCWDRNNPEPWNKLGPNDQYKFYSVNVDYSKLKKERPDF
Sequence of UniProt Q8TEM1 (Q8TEM1 whole entry, looked up): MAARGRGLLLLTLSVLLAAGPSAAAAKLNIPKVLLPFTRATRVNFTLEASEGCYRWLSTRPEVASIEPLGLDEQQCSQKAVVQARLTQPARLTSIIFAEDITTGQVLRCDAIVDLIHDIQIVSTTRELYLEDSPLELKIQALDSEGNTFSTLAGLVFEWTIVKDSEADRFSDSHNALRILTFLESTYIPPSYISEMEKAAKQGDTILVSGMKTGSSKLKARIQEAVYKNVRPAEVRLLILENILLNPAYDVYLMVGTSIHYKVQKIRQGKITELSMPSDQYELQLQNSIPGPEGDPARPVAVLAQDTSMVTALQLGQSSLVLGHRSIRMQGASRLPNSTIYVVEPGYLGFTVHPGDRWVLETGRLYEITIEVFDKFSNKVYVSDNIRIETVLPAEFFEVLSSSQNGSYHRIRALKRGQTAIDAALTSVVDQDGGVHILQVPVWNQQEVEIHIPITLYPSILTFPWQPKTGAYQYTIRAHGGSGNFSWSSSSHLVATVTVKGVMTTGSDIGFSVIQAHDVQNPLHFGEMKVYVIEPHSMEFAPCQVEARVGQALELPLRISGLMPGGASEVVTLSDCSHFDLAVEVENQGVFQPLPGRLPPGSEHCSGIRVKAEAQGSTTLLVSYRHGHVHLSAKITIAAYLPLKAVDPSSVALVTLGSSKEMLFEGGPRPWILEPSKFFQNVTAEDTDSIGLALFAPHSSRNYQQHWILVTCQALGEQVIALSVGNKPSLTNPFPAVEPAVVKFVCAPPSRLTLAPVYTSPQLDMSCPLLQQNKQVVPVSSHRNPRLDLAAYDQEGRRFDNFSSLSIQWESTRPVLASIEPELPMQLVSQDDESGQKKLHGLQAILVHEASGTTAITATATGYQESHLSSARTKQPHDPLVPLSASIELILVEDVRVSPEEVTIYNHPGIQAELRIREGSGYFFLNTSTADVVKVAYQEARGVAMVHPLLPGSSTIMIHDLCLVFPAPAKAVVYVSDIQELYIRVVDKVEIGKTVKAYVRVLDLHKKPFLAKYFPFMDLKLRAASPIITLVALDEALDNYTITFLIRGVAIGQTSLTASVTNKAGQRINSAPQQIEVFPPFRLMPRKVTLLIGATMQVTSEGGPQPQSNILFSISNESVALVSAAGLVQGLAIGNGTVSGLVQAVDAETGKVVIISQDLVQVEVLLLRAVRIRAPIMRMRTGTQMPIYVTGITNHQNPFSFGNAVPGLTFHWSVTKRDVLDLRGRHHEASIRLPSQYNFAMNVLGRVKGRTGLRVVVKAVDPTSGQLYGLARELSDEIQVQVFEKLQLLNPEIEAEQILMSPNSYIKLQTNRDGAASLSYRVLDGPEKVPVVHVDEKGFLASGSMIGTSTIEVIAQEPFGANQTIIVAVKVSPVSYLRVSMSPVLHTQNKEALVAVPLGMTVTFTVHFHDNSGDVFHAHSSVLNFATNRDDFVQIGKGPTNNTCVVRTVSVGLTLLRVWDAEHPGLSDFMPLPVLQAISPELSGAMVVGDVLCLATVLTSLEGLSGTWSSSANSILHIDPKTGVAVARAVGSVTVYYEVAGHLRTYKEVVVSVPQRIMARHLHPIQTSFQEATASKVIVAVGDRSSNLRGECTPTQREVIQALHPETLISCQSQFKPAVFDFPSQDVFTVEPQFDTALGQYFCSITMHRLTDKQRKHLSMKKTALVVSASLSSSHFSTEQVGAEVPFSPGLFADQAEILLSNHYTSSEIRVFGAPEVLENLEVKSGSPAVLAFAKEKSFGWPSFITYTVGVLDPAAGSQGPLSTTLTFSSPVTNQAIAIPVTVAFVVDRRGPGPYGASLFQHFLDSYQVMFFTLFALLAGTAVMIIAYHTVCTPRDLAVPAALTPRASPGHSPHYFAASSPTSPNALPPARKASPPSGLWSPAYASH
Sequence of UniProt Q15003 (Q15003 whole entry, looked up): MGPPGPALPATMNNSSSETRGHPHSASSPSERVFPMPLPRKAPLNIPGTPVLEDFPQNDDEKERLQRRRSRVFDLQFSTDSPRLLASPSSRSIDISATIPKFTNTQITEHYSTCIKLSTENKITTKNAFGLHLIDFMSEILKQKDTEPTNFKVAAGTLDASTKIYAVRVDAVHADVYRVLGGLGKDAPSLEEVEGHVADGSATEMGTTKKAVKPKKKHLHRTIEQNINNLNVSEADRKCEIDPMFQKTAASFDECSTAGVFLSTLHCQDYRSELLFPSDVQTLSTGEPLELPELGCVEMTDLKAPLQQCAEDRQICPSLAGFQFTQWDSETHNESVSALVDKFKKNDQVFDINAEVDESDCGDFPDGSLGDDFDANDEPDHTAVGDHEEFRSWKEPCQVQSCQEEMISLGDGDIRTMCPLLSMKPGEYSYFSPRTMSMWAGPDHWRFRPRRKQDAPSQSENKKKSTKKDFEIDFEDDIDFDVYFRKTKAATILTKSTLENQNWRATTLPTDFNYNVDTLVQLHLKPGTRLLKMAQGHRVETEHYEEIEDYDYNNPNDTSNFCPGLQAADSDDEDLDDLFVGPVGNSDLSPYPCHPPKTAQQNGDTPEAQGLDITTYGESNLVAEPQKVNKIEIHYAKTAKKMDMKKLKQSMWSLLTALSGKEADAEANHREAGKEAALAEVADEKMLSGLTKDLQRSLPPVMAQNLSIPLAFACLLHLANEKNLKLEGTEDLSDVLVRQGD
Sequence of UniProt Q8NC60 (Q8NC60 whole entry, looked up): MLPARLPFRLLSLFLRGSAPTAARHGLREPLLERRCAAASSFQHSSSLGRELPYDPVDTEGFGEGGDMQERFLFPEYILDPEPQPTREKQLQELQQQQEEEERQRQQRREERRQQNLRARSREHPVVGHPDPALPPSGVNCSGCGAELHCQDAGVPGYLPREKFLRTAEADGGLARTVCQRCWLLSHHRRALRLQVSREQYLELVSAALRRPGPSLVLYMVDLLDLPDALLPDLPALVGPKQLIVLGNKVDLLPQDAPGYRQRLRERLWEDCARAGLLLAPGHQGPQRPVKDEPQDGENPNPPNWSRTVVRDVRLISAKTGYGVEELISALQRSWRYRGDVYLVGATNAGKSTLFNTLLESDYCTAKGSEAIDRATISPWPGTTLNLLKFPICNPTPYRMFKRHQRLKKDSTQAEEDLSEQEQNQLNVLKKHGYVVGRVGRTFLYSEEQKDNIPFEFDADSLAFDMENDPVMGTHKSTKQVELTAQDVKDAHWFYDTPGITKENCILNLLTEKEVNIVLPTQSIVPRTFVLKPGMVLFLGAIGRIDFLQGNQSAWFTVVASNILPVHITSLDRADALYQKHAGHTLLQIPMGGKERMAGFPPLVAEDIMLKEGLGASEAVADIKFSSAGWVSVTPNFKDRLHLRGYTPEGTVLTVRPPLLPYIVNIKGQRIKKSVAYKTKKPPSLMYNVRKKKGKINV
Sequence of UniProt Q15653 (Q15653 whole entry, looked up): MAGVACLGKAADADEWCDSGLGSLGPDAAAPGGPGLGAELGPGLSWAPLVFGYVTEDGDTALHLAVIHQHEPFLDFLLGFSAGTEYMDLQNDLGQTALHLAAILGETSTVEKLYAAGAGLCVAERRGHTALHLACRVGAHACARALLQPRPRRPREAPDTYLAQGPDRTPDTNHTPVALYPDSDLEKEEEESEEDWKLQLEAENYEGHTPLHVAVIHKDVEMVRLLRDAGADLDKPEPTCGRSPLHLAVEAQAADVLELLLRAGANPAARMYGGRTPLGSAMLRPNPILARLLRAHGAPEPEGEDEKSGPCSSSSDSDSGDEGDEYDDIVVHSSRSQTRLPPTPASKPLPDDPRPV
Sequence of UniProt Q15233 (Q15233 whole entry, looked up): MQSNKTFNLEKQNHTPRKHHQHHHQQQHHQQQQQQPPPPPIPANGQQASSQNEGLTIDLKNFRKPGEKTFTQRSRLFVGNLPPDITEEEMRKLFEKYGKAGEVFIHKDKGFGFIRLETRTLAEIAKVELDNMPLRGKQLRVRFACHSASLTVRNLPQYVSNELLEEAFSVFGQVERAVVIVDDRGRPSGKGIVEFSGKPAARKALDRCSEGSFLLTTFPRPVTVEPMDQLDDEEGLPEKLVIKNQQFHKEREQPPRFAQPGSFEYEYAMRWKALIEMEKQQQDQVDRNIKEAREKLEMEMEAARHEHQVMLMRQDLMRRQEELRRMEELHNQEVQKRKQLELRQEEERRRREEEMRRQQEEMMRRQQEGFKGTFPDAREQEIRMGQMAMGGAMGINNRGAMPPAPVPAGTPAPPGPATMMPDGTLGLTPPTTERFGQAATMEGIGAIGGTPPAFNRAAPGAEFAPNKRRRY
Sequence of UniProt Q9Y314 (Q9Y314 whole entry, looked up): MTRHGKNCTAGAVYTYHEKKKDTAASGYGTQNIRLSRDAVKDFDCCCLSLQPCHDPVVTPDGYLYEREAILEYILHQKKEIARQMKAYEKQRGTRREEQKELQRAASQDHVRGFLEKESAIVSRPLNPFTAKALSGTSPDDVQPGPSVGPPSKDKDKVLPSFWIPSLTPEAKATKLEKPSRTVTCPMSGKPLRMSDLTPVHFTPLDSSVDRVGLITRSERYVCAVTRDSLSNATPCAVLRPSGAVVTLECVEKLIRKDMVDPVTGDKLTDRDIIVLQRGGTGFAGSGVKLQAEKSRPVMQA

Row | Target | log2 fold change [1] | log2 fold change [2] | log2 fold change [3] | log2 fold change [4] | log2 fold change [5] | log2 fold change [6] | log2 fold change [7] | log2 fold change [8] | log2 fold change [9] | log2 fold change [10]
1 | MTA2 (UniProt O94776) | -0.003 (inactive) | 0.017 (inactive) | 0 (inactive) | 0.013 (inactive) | 0 (inactive) | -0.033 (inactive) | -0.016 (inactive) | 0.031 (inactive) | -0.009 (inactive) | 0.021 (inactive)
2 | NOA1 (UniProt Q8NC60) | -0.043 (inactive) | 0.032 (inactive) | -0.052 (inactive) | -0.282 (inactive) | 0.014 (inactive) | 0.039 (inactive) | -0.034 (inactive) | 0.021 (inactive) | -0.221 (inactive) | 0.167 (inactive)
3 | MYCBP (UniProt Q99417) | 0.01 (inactive) | -0.052 (inactive) | 0.003 (inactive) | -0.498 (active) | 0.02 (inactive) | 0.105 (inactive) | 0.028 (inactive) | 0.008 (inactive) | -0.018 (inactive) | 0.182 (inactive)
4 | MTCH2 (UniProt Q9Y6C9) | -0.023 (inactive) | -0.018 (inactive) | -0.059 (inactive) | -0.144 (inactive) | -0.011 (inactive) | 0.142 (inactive) | -0.028 (inactive) | 0.024 (inactive) | -0.04 (inactive) | 0.022 (inactive)
5 | NARS2 (UniProt Q96I59) | 0.039 (inactive) | -0.132 (inactive) | -0.034 (inactive) | 0.039 (inactive) | -0.002 (inactive) | -0.058 (inactive) | 0.013 (inactive) | -0.01 (inactive) | -0.053 (inactive) | 0.024 (inactive)
6 | NDUFA4 (UniProt O00483) | 0.124 (inactive) | 0.017 (inactive) | 0.02 (inactive) | 0.009 (inactive) | 0.059 (inactive) | -0.294 (active) | -0.01 (inactive) | 0.02 (inactive) | 0 (inactive) | -0.026 (inactive)
7 | NFATC2IP (UniProt Q8NCF5) | 0.002 (inactive) | -0.091 (inactive) | 0.027 (inactive) | 0.059 (inactive) | -0.067 (inactive) | 0.039 (inactive) | -0.035 (inactive) | 0.001 (inactive) | -0.169 (inactive) | -0.018 (inactive)
8 | OGFOD2 (UniProt Q6N063) | 0.034 (inactive) | -0.031 (inactive) | -0.017 (inactive) | -0.029 (inactive) | 0.045 (inactive) | -0.016 (inactive) | 0.019 (inactive) | -0.013 (inactive) | -0.09 (inactive) | 0.032 (inactive)
9 | PARG (UniProt Q86W56) | 0.017 (inactive) | -0.035 (inactive) | -0.058 (inactive) | 0.047 (inactive) | -0.02 (inactive) | -0.065 (inactive) | -0.033 (inactive) | 0.005 (inactive) | -0.004 (inactive) | -0.01 (inactive)
10 | NOSIP (UniProt Q9Y314) | -0.03 (inactive) | -0.042 (inactive) | -0.026 (inactive) | 0.02 (inactive) | -0.004 (inactive) | 0.017 (inactive) | -0.053 (inactive) | 0.013 (inactive) | -0.003 (inactive) | 0.038 (inactive)
11 | NOC2L (UniProt Q9Y3T9) | -0.049 (inactive) | -0.012 (inactive) | -0.077 (inactive) | -0.004 (inactive) | -0.074 (inactive) | -0.037 (inactive) | -0.015 (inactive) | 0.03 (inactive) | -0.137 (inactive) | 0.09 (inactive)
12 | NUSAP1 (UniProt Q9BXS6) | -0.004 (inactive) | -0.018 (inactive) | 0.045 (inactive) | -0.334 (active) | -0.022 (inactive) | 0.141 (inactive) | -0.001 (inactive) | -0.011 (inactive) | 0.008 (inactive) | 0.217 (active)
13 | N4BP2 (UniProt Q86UW6) | 0.003 (inactive) | 0.054 (inactive) | 0.002 (inactive) | -0.236 (active) | 0.028 (inactive) | 0.014 (inactive) | -0.032 (inactive) | -0.015 (inactive) | -0.038 (inactive) | 0.149 (inactive)
14 | NONO (UniProt Q15233) | -0.004 (inactive) | 0.001 (inactive) | 0.011 (inactive) | 0.071 (inactive) | -0.01 (inactive) | -0.06 (inactive) | 0.028 (inactive) | -0.014 (inactive) | -0.033 (inactive) | -0.04 (inactive)
15 | NUCB2 (UniProt P80303) | -0.006 (inactive) | -0.006 (inactive) | 0.041 (inactive) | 0.253 (active) | 0.008 (inactive) | -0.044 (inactive) | 0.003 (inactive) | -0.024 (inactive) | -0.022 (inactive) | -0.126 (inactive)
16 | OLA1 (UniProt Q9NTK5) | -0.009 (inactive) | 0.013 (inactive) | -0.005 (inactive) | -0.088 (inactive) | 0.007 (inactive) | -0.035 (inactive) | 0.025 (inactive) | 0.018 (inactive) | 0.024 (inactive) | 0.052 (inactive)
17 | OSGEP (UniProt Q9NPF4) | -0.011 (inactive) | -0.025 (inactive) | -0.006 (inactive) | -0.07 (inactive) | -0.037 (inactive) | -0.024 (inactive) | 0.043 (inactive) | -0.035 (inactive) | -0.008 (inactive) | 0.033 (inactive)
18 | NDC1 (UniProt Q9BTX1) | -0.087 (inactive) | -0.012 (inactive) | -0.027 (inactive) | -0.333 (active) | -0.044 (inactive) | 0.185 (inactive) | -0.01 (inactive) | -0.001 (inactive) | -0.066 (inactive) | 0.296 (active)
19 | MTOR (UniProt P42345) | -0.008 (inactive) | -0.016 (inactive) | -0.068 (inactive) | -0.042 (inactive) | 0.021 (inactive) | -0.079 (inactive) | 0.018 (inactive) | 0.055 (inactive) | -0.015 (inactive) | 0.053 (inactive)
20 | MSH3 (UniProt P20585) | -0.021 (inactive) | -0.005 (inactive) | -0.004 (inactive) | -0.018 (inactive) | -0.001 (inactive) | -0.019 (inactive) | 0.021 (inactive) | 0.019 (inactive) | -0.003 (inactive) | 0.028 (inactive)
21 | NFKBIB (UniProt Q15653) | 0.093 (inactive) | -0.011 (inactive) | -0.055 (inactive) | -0.36 (active) | 0.004 (inactive) | 0.095 (inactive) | -0.024 (inactive) | 0.024 (inactive) | -0.049 (inactive) | 0.127 (inactive)
22 | NUP210 (UniProt Q8TEM1) | -0.074 (inactive) | -0.076 (inactive) | -0.028 (inactive) | -0.034 (inactive) | 0.013 (inactive) | -0.08 (inactive) | -0.012 (inactive) | -0.017 (inactive) | -0.007 (inactive) | 0.044 (inactive)
23 | MRPS18A isoform 2 (UniProt Q9NVS2) | 0.005 (inactive) | -0.046 (inactive) | -0.02 (inactive) | 0.262 (inactive) | -0.133 (inactive) | -0.164 (inactive) | 0.043 (inactive) | -0.005 (inactive) | 0 (inactive) | -0.226 (inactive)
24 | OPA1 isoform 2 (UniProt O60313) | -0.017 (inactive) | 0.002 (inactive) | -0.096 (inactive) | -0.013 (inactive) | -0.002 (inactive) | -0.248 (active) | 0.03 (inactive) | 0.023 (inactive) | -0.073 (inactive) | 0.048 (inactive)
25 | NAA38 isoform 2 (UniProt Q9BRA0) | -0.028 (inactive) | -0.018 (inactive) | 0.001 (inactive) | -0.382 (active) | -0.016 (inactive) | 0.202 (inactive) | 0.062 (inactive) | -0.088 (inactive) | -0.041 (inactive) | 0.244 (active)
26 | NMT1 (UniProt P30419) | 0.02 (inactive) | 0.005 (inactive) | -0.006 (inactive) | 0.016 (inactive) | -0.023 (inactive) | -0.021 (inactive) | 0.012 (inactive) | -0.015 (inactive) | 0.09 (inactive) | -0.034 (inactive)
27 | NCAPH (UniProt Q15003) | -0.012 (inactive) | 0.005 (inactive) | -0.019 (inactive) | -0.015 (inactive) | 0.046 (inactive) | -0.101 (inactive) | 0 (inactive) | 0.036 (inactive) | -0.013 (inactive) | 0.028 (inactive)
